The list is not random: actives were taken first. Their share in the collection is about 4%.
ERAP1 inh = human ERAP1 aminopeptidase inhibitors, primary screen, biochemical, single point, plate reader; Endoplasmic reticulum aminopeptidase 1 (Homo sapiens), Q9NZ08; recombinant ERAP1, Leu-AMC fluorescence, 60 min; inhibition, % at 10.7 µM; actives 0.15% (n = 340,000); AID 652197, 2013;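 active means mean replicate inhibition of at least 30%, or all replicates individually reaching that 30% level; inactive means mean below 30% and not every replicate reaching it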
FGF22 binding = binders of human FGF22 protein, primary screen, FGF22 synaptogenesis inhibitor project, biophysical, thermal shift, single point; Fibroblast growth factor 22 (Homo sapiens), Q9HCT0; AID 651658, 2012; activity (Tm shift, normalised), % at 9.99 µM; actives 1.5% (n = 340,000); recombinant FGF22 thermal shift, SYPRO orange fluorescence; percent of sucrose octasulfate shift, DMSO zero;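 active means mean Tm shift, scaled 0 neutral to 100 positive control, at about 1.3% or above, every replicate too, limit read from the data; inconclusive means no clear call, values can overlap the other calls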
AF4-AF9 inh = inhibitors of AF4 peptide binding to AF9, primary screen, biochemical, AlphaScreen, biotin-AF4 peptide, FLAG-AF9, single point; Protein AF-9 (Homo sapiens), P42568; inhibition, % at 10 µM; actives 0.47% (n = 350,000);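 active means every replicate reaching a set inhibition limit, whatever the replicate mean, cut at about 25% in these data; inconclusive means mean inhibition reaches that limit but some replicates miss it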
Target sequence (P42568 whole entry, looked up): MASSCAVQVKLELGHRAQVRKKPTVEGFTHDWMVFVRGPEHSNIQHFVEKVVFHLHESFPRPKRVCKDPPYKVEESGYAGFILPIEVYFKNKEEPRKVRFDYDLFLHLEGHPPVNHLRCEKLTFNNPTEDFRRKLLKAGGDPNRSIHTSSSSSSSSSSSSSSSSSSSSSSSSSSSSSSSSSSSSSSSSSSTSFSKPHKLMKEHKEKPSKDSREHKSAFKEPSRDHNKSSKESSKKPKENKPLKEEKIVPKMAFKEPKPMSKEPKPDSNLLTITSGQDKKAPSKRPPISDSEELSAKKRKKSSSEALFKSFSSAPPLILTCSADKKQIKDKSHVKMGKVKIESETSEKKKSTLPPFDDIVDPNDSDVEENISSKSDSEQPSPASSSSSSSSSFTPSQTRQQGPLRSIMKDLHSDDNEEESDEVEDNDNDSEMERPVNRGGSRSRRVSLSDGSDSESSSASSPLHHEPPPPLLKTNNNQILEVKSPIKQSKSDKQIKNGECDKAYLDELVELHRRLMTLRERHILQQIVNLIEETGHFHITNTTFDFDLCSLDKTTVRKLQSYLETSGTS
DENV2 CPE = inhibitors of DENV2 cytopathic effect, primary screen, cell-based, plate reader, single concentration | DENV2-infected cells, cytopathic effect rescue | AID 651640, 2012 | actives 1.7% (n = 350,000) | CPE inhibition, % at 9.99 µM; in the data active means CPE inhibition above about 20%, passing the limit was not always enough; inconclusive means no clear call, values can overlap the other calls; tested in BHK-21 cells
RAD52 anneal inh = RAD52 DNA annealing inhibitors, primary screen, biochemical, FRET, single point, set 2. recombinant RAD52 DNA annealing, FRET fluorescence. inhibition, % at 18.7 µM. actives 0.46% (n = 360,000). DNA repair protein RAD52 homolog (Homo sapiens), P43351. AID 651710, 2012;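 active means every replicate showing at least 50% inhibition; inconclusive means mean inhibition at least 50% but not in every replicate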
Each line names hits and unclear results; the compound was inactive in the other large screens.

CO[C@H]1CN(C)C(=O)c2ccc(NC(=O)NC(C)C)cc2OC[C@H](C)N(Cc2ccc(-c3ccccn3)cc2)C[C@H]1C	DENV2 CPE 68
C[C@@H]1CN([C@@H](C)CO)S(=O)(=O)c2ccc(C#Cc3ccccc3)cc2O[C@H]1CN(C)C(=O)CN(C)C	DENV2 CPE inconclusive
O=C(c1cccnc1)N1C[C@@H]2[C@H](c3ccccc31)[C@@H](CO)N2Cc1ccc2c(c1)OCO2	none
COc1ccccc1N1CCN(/N=C/c2ccc(O)c(O)c2)CC1	none
CCCNC(=O)C[C@H]1CC[C@@H]2[C@H](COC[C@H](O)CN2C(=O)CC)O1	DENV2 CPE 82.8
O=C(C1=C[C@H](C2CC2)C[C@H](OCCCCO)O1)N1CCCC1	none
OC[C@@H]1Nc2ccc(C#Cc3ccccc3)cc2[C@@H]2[C@H]1CCN2Cc1nccs1	RAD52 anneal inh 59 (no result: FGF22 binding)
COc1ccc(CN2C(=O)C(CC(=O)NCCCN(C)C)CC(C(=O)N(C(C)C)C(C)C)=C2C)cc1 (centres undefined)	none (no result: ERAP1 inh)
C[C@@H]1CCCCO[C@H](CN(C)C(=O)Nc2ccc3c(c2)OCO3)[C@H](C)CN([C@H](C)CO)C(=O)c2cc(NC(=O)NC3CCCCC3)ccc2O1	DENV2 CPE 41.1 (no result: ERAP1 inh, AF4-AF9 inh, RAD52 anneal inh)
Cc1c(N(C)C)c(=O)n(-c2ccccc2)n1C	DENV2 CPE 51 (no result: AF4-AF9 inh)
O=[N+]([O-])c1ccccc1S(=O)c1ccccc1[N+](=O)[O-]	DENV2 CPE 32.4
O=S(=O)(CS(=O)(=O)Oc1ccccc1)Oc1ccccc1	DENV2 CPE 23.5
COc1cccc(NC(=O)N2CC3(C2)[C@H](c2ccccc2)[C@H](CO)N3C(=O)C2CC2)c1	none (no result: FGF22 binding)
C#CCNC(=O)C1=C[C@@H](c2ccc3c(c2)OCO3)C[C@@H](OCCCCO)O1	none
O=C(Cc1cccnc1)N1[C@@H](CO)[C@@H]2c3ccccc3NC[C@@H]21	DENV2 CPE 24
CCC(=O)N1CC2(CCN(C(=O)NC(C)C)CC2)c2c(n(C)c3cc(OC)ccc23)[C@H]1CO	none (no result: ERAP1 inh, AF4-AF9 inh)
C=CCNC(=O)[C@H]1[C@@H]2C(=O)O[C@@H](c3ccccc3)[C@@H](c3ccccc3)N2[C@@H](c2ccccc2OCCO)[C@]12C(=O)Nc1ccc(C#CC3(O)CCCCCC3)cc12	FGF22 binding 33
COc1ccccc1NC(=O)N1CCCCN2[C@@H](CO)[C@@H](c3ccc(-c4ccccc4)cc3)[C@@H]2C1	RAD52 anneal inh 50.4
O=C(NCCc1nc2ccccc2[nH]1)c1ccc([N+](=O)[O-])cc1	none
CNC[C@@H]1Oc2ccc(NS(=O)(=O)c3cn(C)cn3)cc2C(=O)N([C@@H](C)CO)C[C@@H]1C	none
CCCC#Cc1ccc2c(c1)[C@H]1[C@H](CCN1S(=O)(=O)c1cn(C)cn1)[C@H](CO)N2	DENV2 CPE 65 (no result: FGF22 binding)
C[C@@H]1CN([C@@H](C)CO)C(=O)c2cc(NC(=O)c3ccccc3)ccc2O[C@@H](C)CCCCO[C@@H]1CN(C)C(=O)c1ccccc1	none
O=C(C[C@@H]1CC[C@@H](NC(=O)Nc2ccc(F)cc2)[C@@H](CO)O1)NCc1ccccn1	none
CCCC(=O)Nc1ccc2c(c1)C(=O)N(C)C[C@H](OC)[C@H](C)CN(C(=O)C1CCCC1)[C@@H](C)CO2	none
C[C@H](CO)N1C[C@H](C)[C@H](CN(C)Cc2ccncc2)Oc2cc(C#CC3CC3)ccc2S1(=O)=O	none
CN1c2ccc(C#Cc3cccnc3)cc2[C@@H]2[C@@H](CCN2C(=O)c2cccc(F)c2)[C@H]1CO	DENV2 CPE 59.0 (no result: ERAP1 inh, AF4-AF9 inh, RAD52 anneal inh)
Cc1cc(N/N=C/c2ccccc2Br)nc2ccccc12	none (no result: DENV2 CPE)
CN1CCN(C(=S)Nc2cc(S(=O)(=O)N3CCOCC3)ccc2Cl)CC1	none
CN1CCN(C(=O)C[C@@H]2C[C@H]3c4cc(NC(=O)Nc5ccc(C(F)(F)F)cc5)ccc4O[C@H]3[C@H](CO)O2)CC1	none
